This is part of a sample that, as a whole, favours compounds with a hit. Of some 83,000 tested, about 20% had one in any assay.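 Treatment: one concentration, 48 hours, 96-well format. Scoring: percent growth, with anything below 10 considered active.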 Values without a mark were called inactive. Calls of active or inactive are those of the source.
How the values were obtained:
Experiment in all cases: NCI-60 one-dose screen, 48 h (100 = growth as untreated, 0 = no growth, -100 = all killed)
Settings in all cases: 10 µM
DU-145 prostate = tested on: DU-145 prostate
K-562 leukemia = tested on: K-562 leukemia
MALME-3M melanoma = tested on: MALME-3M melanoma
MDA-MB-231 breast = tested on: MDA-MB-231 breast
RXF 393 renal = tested on: RXF 393 renal
SF-268 CNS = tested on: SF-268 CNS
SF-295 CNS = tested on: SF-295 CNS
SF-539 CNS = tested on: SF-539 CNS
UACC-257 melanoma = tested on: UACC-257 melanoma
M14 melanoma = tested on: M14 melanoma

| Structure (SMILES) | growth (DU-145 prostate) | growth (K-562 leukemia) | growth (MALME-3M melanoma) | growth (MDA-MB-231 breast) | growth (RXF 393 renal) | growth (SF-268 CNS) | growth (SF-295 CNS) | growth (SF-539 CNS) | growth (UACC-257 melanoma) | growth (M14 melanoma) |
| --- | --- | --- | --- | --- | --- | --- | --- | --- | --- | --- |
| COc1csc(/C=N/NC(=O)c2[nH]c3ccc(Br)cc3c2-c2ccccc2)c1 | 7.13% (active) | 4.06% (active) | 30.9% | 3.77% (active) | 23.3% | 23.5% | -10.2% (active) | -39.8% (active) | 34.8% | 11.5% |
| CN1CCN(c2ccc(C(=O)/C=C/c3cc(Br)ccc3F)cc2)CC1 | 44.8% | -35.5% (active) | 78.9% | 26.9% | 38.8% | 88.6% | 60.7% | 2.31% (active) | 73.8% | 52.1% |
| COc1cc(NC(=O)c2cc(-c3ccc(F)cc3F)ccc2O)cc(OC)c1OC | 34.3% | 14% | 17.4% | 47.5% | 75.9% | 25.9% | 65.5% | 50.8% | 55.3% | 55.8% |
| CC(=O)NNc1ccc2nnc(-c3ccc(Br)cc3)n2n1 | 103% | 95.5% | 107% | 94% | 68.5% | 102% | 96.1% | 90.2% | 105% | 98.2% |
| O=C(O)CCCCCCCCCCN1C(=O)/C(=C/c2cnc(-c3ccccc3)s2)SC1=S | 80.4% | 23.6% | 103% | 100% | 116% | 112% | 83.3% | 110% | 101% | 101% |
| O=C1NC(=NC2CCCCCC2)N/C1=C\c1ccc2ncoc2c1 | 31.1% | 38.1% | 66.4% | 50.9% | -8.82% (active) | 35% | 47.5% | -2.22% (active) | 48.7% | 64.4% |
| COc1cc(OC(F)(F)F)ccc1C(=O)Nc1sc2c(c1C#N)CCC(=O)C2 | 103% | 11% | 85% | 66.7% | 22.8% | 96.6% | 60.7% | 8.76% (active) | 98% | 64.4% |
| COc1ccc(N(C)c2cc(C#N)nc3ccccc23)cc1N | 20.3% | 10.7% | 62.1% | 12.2% | 57.2% | 22% | 15.8% | -23.7% (active) | 63.3% | 26.5% |
| O=C(c1ccc(Cl)cc1)C1[C@H](c2ccccc2Br)[C@@H](c2ccccc2)NC12C(=O)Nc1ccc(Cl)cc12 (stereo not given in full) | 29.1% | 7.94% (active) | 51.8% | 5.9% (active) | -33.7% (active) | 23.4% | 15.2% | 39.7% | 42.5% | 25.2% |
| O=C(CN1CCN(c2ncnc3c2cnn3-c2ccccc2)CC1)Nc1nncs1 | -96.1% (active) | 10.6% | -67.3% (active) | 29.7% | -71.3% (active) | -34.4% (active) | -31.4% (active) | -88.2% (active) | 54.3% | 4.82% (active) |
| N#Cc1c(Cl)nc(SCc2ccc(F)cc2)nc1-c1ccc(F)cc1 | 92.5% | 69.8% | 112% | 94.6% | 89.7% | 96.2% | 90% | 91.9% | 100% | 103% |
| O=C1NC(=NC23CC4CC(CC(C4)C2)C3)N/C1=C\c1ccc2ncoc2c1 | 7.99% (active) | 12.1% | -24.3% (active) | -1.98% (active) | -52.5% (active) | 9.72% (active) | 11.2% | -49.2% (active) | 4.63% (active) | 29.4% |
| COc1cccc(/C=N/NC(=O)c2ccc3nc(-c4ccc(Cl)cc4)[nH]c3c2)c1O | -96.1% (active) | -37.2% (active) | -96.3% (active) | -72.8% (active) | -96.5% (active) | -79% (active) | -91.3% (active) | -99% (active) | -83.8% (active) | -79.5% (active) |
| Clc1ccc(/C=N/Nc2ncnc3sc4c(c23)CCN(Cc2ccccc2)C4)cc1 | 3.38% (active) | 1.43% (active) | -66.9% (active) | -65.8% (active) | 31.5% | -31.2% (active) | -81.6% (active) | -87.1% (active) | -15.5% (active) | -63.2% (active) |
| Cc1cc2nc3c4ccccc4n(CCO)c3nc2cc1C | 58% | 74.4% | 37.8% | 18.5% | 38.6% | 78.1% | 66% | 37.1% | 91.7% | 84.6% |
| O=C(c1ccc(O)cc1)C1[C@H](c2ccccc2Br)[C@@H](c2ccccc2)NC12C(=O)Nc1ccc(Cl)cc12 (stereo not given in full) | 32.5% | 7.61% (active) | -10.7% (active) | -57.3% (active) | -19.5% (active) | 27.7% | -6.39% (active) | 8.24% (active) | 25% | 28.4% |
| CCCCCCCCCCCCCCCCCCCC(=O)NCCc1c[nH]c2ccc(O)cc12 | 105% | 74.5% | 120% | 78% | 115% | 91.6% | 96.3% | 60.8% | 107% | 101% |
| N#Cc1c(NC(=O)c2ccc(C(F)(F)F)cc2)sc2c1CCC(O)=C2 | 38.5% | 8.86% (active) | 23.2% | 13.5% | 14.6% | 43.3% | 17.5% | 3.2% (active) | 36% | 13% |
| COC(=O)CC1CC1C1Cc2c(nc(N(C)S(C)(=O)=O)nc2C(C)C)-c2ccc(F)cc21 (stereo not given) | 92.7% | 34.3% | 112% | 69.3% | 79.8% | 93.8% | 72.4% | 96% | 83.8% | 70.4% |
| N#Cc1c(NC(=O)c2ccc(C(F)(F)F)c(Cl)c2)sc2c1CCC(=O)C2 | 19.5% | 0.454% (active) | -56.9% (active) | -87.5% (active) | -86.3% (active) | -22.7% (active) | -88.9% (active) | -87.6% (active) | -23.3% (active) | -68.8% (active) |
| COc1cc2c(c(OC)c1OC)C(=O)CC(c1cccc(NC(=O)c3cccc(N)c3)c1)O2 (stereo not given) | 83% | 47.5% | 78.8% | 68.3% | 100% | 81.7% | 92.8% | 95.3% | 93.4% | 96.5% |
| Cc1cc(C)cc(Oc2cccc(-c3c(C)nnn3C3CCN(CCN(C)C)CC3)n2)c1 | 55.8% | 13.6% | -40.5% (active) | 36.9% | -6.82% (active) | 52.2% | 32.9% | 34.2% | -31.7% (active) | 7.14% (active) |
| CS(=O)(=O)Nc1ccc(-c2ccc3c(c2)ncn3-c2ccc(NC(=O)Nc3ccc(Cl)c(C(F)(F)F)c3)cc2)cc1 | -4.47% (active) | -26% (active) | -80.8% (active) | -84.6% (active) | -57.5% (active) | 2.56% (active) | -77.5% (active) | -88.8% (active) | -57.2% (active) | -95.3% (active) |
| O=C1NC(=NC23CC4CC(CC(C4)C2)C3)N/C1=C\c1ccc2ncccc2n1 | 2.14% (active) | 13.6% | -41.3% (active) | -18.5% (active) | -78.1% (active) | -29.8% (active) | -27.5% (active) | -77.7% (active) | -4.23% (active) | 14.5% |
| COc1ccc2[nH]c(=O)c(CSc3cccc(N)c3)cc2c1 | 59.4% | 15.6% | 97.1% | 72.7% | 84.8% | 58% | 31.2% | 71.3% | 62.3% | 24% |
| COc1ccc2nc(Nc3cccc(NC(=O)c4ccc(CN5CCN(C)CC5)c(C(F)(F)F)c4)c3)ccc2c1 | -32.8% (active) | -70.8% (active) | -91.8% (active) | -82.7% (active) | -75.7% (active) | -55.2% (active) | -97.7% (active) | -99.8% (active) | -83.9% (active) | -50.1% (active) |
| C=C1CCC2C3(C)COC(c4c(F)cccc4F)OC3CCC2(C)C1C/C=C1/C(=O)OCC1O (stereo not given) | -60.3% (active) | 13.4% | -62.7% (active) | -33.4% (active) | -72.8% (active) | 65.2% | -21% (active) | -92.2% (active) | -46.8% (active) | -23.7% (active) |
